Integrin act MD: qHTS for Activators of Integrin-Mediated Alleviation for Muscular Dystrophy | alpha7betagal myoblasts, beta-gal FDG fluorescence, 48 h | Potency, µM (highest dose often 38.3 µM), hits mostly activators | 0.064% of 350,000 active; note: nearly all actives have a fitted effect of over 60% in size
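Alpha7betagal+/- myoblasts (passage 13) were plated 16-24 hr, then exposed to compounds (1:260 dilution of DMSO stock) for 48 hours at 37C. After MPER lysis, β-galactosidase reporter activity was read as FDG fluorescence (ex 480/em 540) after 30 minutes.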
D3 antag: qHTS of D3 Dopamine Receptor Antagonist: qHTS; 2.5% of 360,000 active; D3R cells, DiscoveRx beta-arrestin luminescence, antagonist mode; active compounds read low; AID 652054, 2013; max response, negative = inhibition, %; D(3) dopamine receptor (Homo sapiens), P35462; in the data active = max response below about -50%; inconclusive = no clear call, values can overlap the other calls
Target sequence (P35462 whole entry, looked up): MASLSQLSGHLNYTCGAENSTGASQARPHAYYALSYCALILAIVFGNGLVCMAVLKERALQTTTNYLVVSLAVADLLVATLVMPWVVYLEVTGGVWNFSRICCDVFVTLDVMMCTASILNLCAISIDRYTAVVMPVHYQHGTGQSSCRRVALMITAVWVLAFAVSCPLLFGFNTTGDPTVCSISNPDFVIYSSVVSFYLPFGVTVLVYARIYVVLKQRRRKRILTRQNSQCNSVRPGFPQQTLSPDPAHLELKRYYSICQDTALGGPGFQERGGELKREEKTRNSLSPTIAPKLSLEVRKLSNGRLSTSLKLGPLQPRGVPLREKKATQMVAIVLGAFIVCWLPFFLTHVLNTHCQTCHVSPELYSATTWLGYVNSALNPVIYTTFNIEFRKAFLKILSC
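Cells expressing the human receptor were seeded at 1500 cells/well, incubated overnight at 37 degrees C in 5% CO2, then exposed to library compounds with dopamine controls for 90 minutes at 37 degrees C before luminescent detection.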
IL1B secr inh: qHTS for Inhibitors of Inflammasome Signaling: IL-1-beta AlphaLISA Primary Screen. THP-1 LPS/ATP IL-1B secretion, AlphaLISA, 16 h; active compounds read low. activity change, % at 57.5 µM. 4.7% of 360,000 active. AID 743279, 2014; in the data active = activity change below about -50%; inconclusive = mostly about -30% to -49%
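THP-1 cells pretreated 1 hr with compounds (up to 57.5 uM final), then stimulated with LPS (250 ng/mL final) plus ATP (1.25 mM final); secreted IL-1B measured by AlphaLISA after 16 hr, decreased signal indicating inhibition.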
DRD3 agonist: qHTS of D3 Dopamine Receptor Agonist: qHTS. D(3) dopamine receptor (Homo sapiens), P35462. 0.58% of 410,000 active. D3R DiscoveRx beta-arrestin cells, luminescence, 90 min. max activation, %; in the data active = max activation above about 30%
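Agonist-mode cell screen: cells plated at 1500/well and incubated overnight at 37 °C, then exposed to library compounds for 90 min at 37 °C. Detection reagent was added for 30–60 min at room temperature, and luminescence was read.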
ATXN2 expr inh: Primary qHTS for Inhibitors of ATXN expression; HEK-293 ATXN2-luciferase reporter, luminescence, 24 h; Potency, µM (doses to about 57 µM), hits mostly inhibitors; 0.72% of 360,000 active; AID 1745845, 2022; note: nearly all actives have a fitted effect of over 55% in size
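ATXN2-luciferase reporter cells (luciferase flanked by upstream and downstream ATXN2 gene portions) were treated 24 h at 37 °C with compounds at up to 57 uM. SteadyGlo luminescence gave expression; GF-AFC fluorescence gave viability.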
ATXN viability: Viability Counterscreen for Primary qHTS for Inhibitors of ATXN expression; S2 cells (HEK-293 line with an ATXN2-luciferase reporter) viability, CellTiter-Fluor protease fluorescence, 24 h; Potency, µM (highest dose often 56.7 µM), usual class: cytotoxic; 0.49% of 400,000 active; note: nearly all actives have a fitted effect of over 40% in size
Hits are given with their value; . = inactive; ? = inconclusive; / = no result given; [ ] = dose if it differs, or a comment. Compounds with a hit are over-represented: about 7% of the library has one in this group of screens. Unless noted, calls come from the whole dose curve; as a rule, active = well fitted curve in the direction sought with a large enough effect; inconclusive = small, poorly fitted or top-dose-only effect, or another doubt; inactive = no such curve, though single readings can be large; an effect the other way counts as inactive or inconclusive.

SMILES	Integrin act MD	D3 antag	IL1B secr inh	DRD3 agonist	ATXN2 expr inh	ATXN viability
COc1ccc(OC)c(NC(=O)Nc2ccc(Cl)cc2)c1	.	?	-65.7	.	.	.
O=C(CSc1ncnc2ccccc12)Nc1cccc(S(=O)(=O)N2CCOCC2)c1	.	.	?	.	.	.
OCCN1CCN(c2nc(-c3ccccc3)c3cc(Br)ccc3n2)CC1	.	.	-79	.	.	.
COc1cc(NC(=O)c2cc([N+](=O)[O-])ccc2NC(=O)CN2CCN(c3ccccn3)CC2)cc(OC)c1	.	.	.	.	.	.
Cc1[nH]c(=O)c(C#N)c(C)c1CCC(=O)N(C)CC(=O)Nc1ccc(Cl)c(Cl)c1	.	.	.	.	.	.
CC(=O)Nc1cccc(C(=O)NC2CCCc3c2cnn3-c2ccc(C(C)(C)C)cc2)c1 (stereo not drawn)	.	.	.	33	.	/
O=C1C=C(N2CCOCC2)c2ccccc2C1=O	.	.	-103	.	?	25µM
O=C(c1cc(S(=O)(=O)N2CCOCC2)ccc1F)N(CCc1ccccc1)Cc1ccccc1	.	-92.5	?	96.3	.	.
Cc1ccc(C(=O)N/C(=C\c2ccco2)C(=O)NCCCn2ccnc2)cc1	.	.	.	.	.	.
Cc1ccc(-c2csc(N(CCCN3CCOCC3)C(=O)c3ccco3)n2)cc1	.	.	-53.3	.	.	.
COc1ccc(-c2ccc(C(c3c(C)[nH][nH]c3=O)c3c(C)[nH][nH]c3=O)o2)c([N+](=O)[O-])c1	.	.	-74	.	?	.
CC1CCN(CC(=O)Nc2ccc(S(=O)(=O)N3CCCC(C)C3)cc2)CC1 (stereo not drawn)	.	.	-51	.	.	?
CC(=O)N1N=C(c2ccc(C)cc2)OC1c1ccc(Br)cc1 (stereo not drawn)	.	.	-68.9	.	.	.
COc1cc(C(=O)NC(=S)NNC(=O)c2ccc3c(c2)OCO3)cc(OC)c1OC	.	.	.	30.2	?	?
NC(=O)CSc1nc2ccccc2c(=O)n1CCc1ccccc1	.	.	.	.	.	.
O=C(CCNS(=O)(=O)c1ccc(Br)s1)NC1CCCC1	.	-103	.	.	.	.
Cc1ccccc1Nc1nc(N)c2ccccc2n1	.	.	-96	.	.	.
O=C(/C=C/c1ccccc1[N+](=O)[O-])N1CCOCC1	.	.	.	.	.	.
COc1cc(/C=C2\SC(c3ccccc3)=NC2=O)cc(Cl)c1O	.	.	.	.	.[11.3 µM]	/
Cc1nn(CCCC(=O)Nc2cnn(Cc3ccc(F)cc3)c2)c(C)c1[N+](=O)[O-]	.	.	.	.	.	.
Cc1ccc(-n2nc(C)c3c2OC(N)=C(C#N)C3c2ccncc2)cc1 (stereo not drawn)	.	.	.	.	.	.
CN(C)c1cc[n+](CC(=O)c2ccc(-c3ccccc3)cc2)cc1	.	.	?	.	2.8µM	.
CC(C)COP(=O)(OCC(C)C)C(Nc1ccccc1)c1ccc2c(c1)OCO2 (stereo not drawn)	.	.	-62.3	.	.	?
Cc1ccc(NC(=O)Cn2nc(-c3ccc(Cl)cc3)c3ccccc3c2=O)cc1	/	/	/	.	.	.
O=C(COc1ccc(Cl)cc1)NNC(=O)C(=O)NC1CCCCC1	.	.	.	.	.	.
SMILES	Integrin act MD	D3 antag	IL1B secr inh	DRD3 agonist	ATXN2 expr inh	ATXN viability
NC(=O)c1cccc2cc3ccccc3cc12	.	.	.	.	.	/
O=[N+]([O-])c1cc(S(=O)(=O)N2CCCC2)ccc1N/N=C1/CCCc2ccccc21	.	.	.	.	.	.
COc1cc2c(cc1OC)CN(Cc1cc(=O)oc3cc(C)c(C)cc13)CC2	.	.	.	42	.	.
Cc1ccc(NC(=O)c2cc(C)n(-c3ccccc3)c2C)cc1	.	.	-82.9	.	?	.
CN/N=C(\Cc1nc2ccccc2[nH]1)c1ccc([N+](=O)[O-])cc1	.	.	?	.	.	.
CC1C(=O)N(Cc2cn(Cc3ccco3)nn2)CCS(=O)(=O)N1Cc1ccc(-c2ccc(F)cc2Cl)cc1 (stereo not drawn)	/	.	.	.	?	?
COCCNC(=O)/C(C#N)=C1\N=C(NC(=O)c2ccco2)c2ccccc21	.	.	?	.	/	/
CCCCN1CCc2c(c3ccccc3n2Cc2ccccc2)C1	.	-93	.	.	/	/
COc1cc(C2CC(=O)c3c([nH]c(C(=O)OC4CCCC4)c3C)C2)cc(OC)c1OC (stereo not drawn)	/	/	/	.	.	31.6µM
CNC(=O)c1cc(S(=O)(=O)Nc2ccc(C)cc2C)ccc1C	.	.	.	.	.	.
O=C1COc2ccc(S(=O)(=O)N3CCCCCC3)cc2N1	.	.	.	.	/	?
COc1ccc2c(c1)CCc1c(C(=O)Nc3ccn(Cc4ccc(C)cc4)n3)noc1-2	.	.	.	.	10µM	17.8µM
CCCN(CC1CC1)c1cc2c(c3c1ccn3C)C1CCC2C1 (stereo not drawn)	/	?	.	.	?	?
Cc1cc(C)nc(N(C#N)CN2C(=O)c3ccccc3S2(=O)=O)n1	.	.	.	.	.	.
COc1ccc(CCNC(=O)COC(=O)c2cccn2C)cc1	.	.	.	.	.	.
CCN(CCO)c1ccc(N=Nc2cc(C)[nH]n2)cc1	?	-52	.	.	?	?
Cc1ccnc(NC(=O)c2cccc(NC(=O)c3ccc(Cl)cc3)c2)c1	.	.	.	.	.	?
COc1ccc(N2CCN(C(=O)Cn3cnc4sc(C)c(S(=O)(=O)N5CCC(C)CC5)c4c3=O)CC2)cc1	/	/	/	.	.	.
CCOC(=O)C1CCN(Cc2ccc(C(=O)OC)cc2)CC1	.	-53	.	.	.	.
COc1cc(C2C(C(=O)c3ccco3)=C(O)C(=O)N2c2cc(C)on2)cc(Br)c1O (stereo not drawn)	.	-73	.	.	.	.
Clc1ccc(SCCCCN2CCNCC2)cc1	.	.	.	.	.	.
Cc1cccc(C(=O)NNC(=S)NC(=O)c2cccs2)c1	.	.	-100	.	.	.
COc1cc2c3nnc(-c4ccc(F)cc4)c-3cn(Cc3cccc(F)c3)c2cc1OC	.	.	.	.	.	/
Clc1cccc(CN2CCc3c([nH]c4ccccc34)C2)c1	.	-59	-98	.	?	.
COCCN1CC(CNC(=O)c2cc(COc3ccc(C)c(C)c3)on2)CC1=O (stereo not drawn)	.	.	.	.	.	.
CCC(C(=O)Nc1ccc(S(=O)(=O)N(C)C2CCN(C)CC2)cc1)c1ccccc1 (stereo not drawn)	.	.	.	.	.	.
Cc1nc(N2CCC(C)CC2)c2c(C)c(C(=O)Nc3ccc(C)c(F)c3)sc2n1	.	.	.	.	.	.
O=C1CC(c2ccccc2)=NN1c1nc(-c2ccccc2)cs1	?	.	.	47.4	.	.
